# This is a sample that favours compounds with a hit; in the whole collection about 6.2% have one here.
# FMDV antiviral = foot and mouth disease virus antiviral activity; FMDV antiviral cell-based qHTS; Potency, µM (series often up to 57.9 µM), without a hit: top-dose activity change, negative = inhibition, actives largely listed as inhibitors; 410,000 compounds, 1.2% hits; AID 1159524; calls by dose curve; tested in HEK293T cells; further: read-out not given here; potency means the concentration at half of the fitted maximal effect; nearly all actives have a fitted effect of over 45% in size
# Marburg entry inh = inhibitors of Marburg virus binding or cell entry. Potency, µM (top dose mostly 37.8 µM), for inactives: at the highest dose activity change, negative = inhibition, most hits filed as inhibitors. Marburg virus pseudotyped entry inhibition, cell reporter. 300,000 compounds, 1.8% hits. AID 540276; calls by dose curve; tested in HEK293 cells; further: potency means the concentration at half of the fitted maximal effect
# Lassa entry inh = Lassa virus entry inhibition; Potency, µM (titrated, usually from 37.9 µM), for inactives: top-dose activity change, negative = inhibition, actives largely listed as inhibitors; Lassa virus pseudotype entry inhibition, cell reporter; AID 540256; 300,000 compounds, 1.2% hits; calls by dose curve; tested in HEK293 cells; further: potency means the concentration at half of the fitted maximal effect; nearly all actives have a fitted effect of over 50% in size
# HCMV antiviral = inhibitors of human cytomegalovirus. 410,000 compounds, 4.5% hits. HFF cells, HCMV-luciferase reporter, 72 h; active compounds read low. activity change, negative = inhibition, % at 57.5 µM; in the data active means activity change below about -60%; inconclusive means no clear call, values can overlap the other calls; inactive means above about -39%
#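 Compounds were evaluated in HFFs infected with an HCMV luciferase reporter virus (MOI 1 PFU/cell). Luciferase in lysates collected 72 h post infection served as the replication measure.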
# Starred values were filed as active, the others as inactive; u = inconclusive; x = no result shown; [ ] = another dose, or the depositor's remark. On the % scale 0 is the no-effect control and ±100 the full control effect.
SMILES,FMDV antiviral,Marburg entry inh,Lassa entry inh,HCMV antiviral
O=C(Nc1ccc(Cl)cc1)Nc1ccc(Cl)c(Cl)c1,-24%,x,x,-98*
O=C(CCn1c(=O)c2cccn2c2cccnc21)Nc1ccccc1C(F)(F)F,-2%,x,3%[46.1 µM],6
COc1ccccc1C=NNC(=O)NN=Cc1ccccc1OC,14%,-4%[46.1 µM],-6%[46.1 µM],-38
O=[N+]([O-])c1ccc(Cl)c(/C=N/Nc2nc(N3CCOCC3)nc(N3CCOCC3)n2)c1,8%,0.052µM*,-13%,19
Cc1ccc(-n2nc3c(=O)n(C(C)C(=O)NCc4ccccc4Cl)nc(C)c3c2C)cc1 (stereo not given),u,x,x,-92*
Cc1cc(N2CCN(C)CC2)nc2ccc(NC(=O)CCC(=O)N3CCN(c4ccc([N+](=O)[O-])cc4)CC3)cc12,-17%,u,-7%[46.1 µM],-64*
O=C(NCCc1ccccc1)c1cc(-c2ccccc2)nc2n[nH]c(-c3ccccc3)c12,31%,15%[46.1 µM],-21%[46.1 µM],-3
CCc1ccc2nc(N(Cc3cccnc3)C(=O)c3cccs3)sc2c1,21%,x,-3%[46.1 µM],-61*
CCCCCc1c(-c2cccc(OC)c2)ncn1CCc1ccccc1OC,28µM*,x,x,-95*
CC(C)(O)C(=O)NNC(=S)Nc1cccc(C(F)(F)F)c1,-14%,x,x,-33
Cc1ccccc1C(=O)N1CCN(c2ccc(NC(=O)c3cccc(OC(C)C)c3)cc2)CC1,16µM*,11%,-2%,-3
Cc1ccc(-n2c(C)cc(/C=C(\C#N)C(=O)Nc3ccc(C)c(C)c3)c2C)cc1,0%,u,12%[46.1 µM],1
CC(O)CN(CCN(CC(C)O)CC(C)O)CC(C)O (stereo not given),x,x,x,-8
CCOC(=O)CNC(=O)C(CO)NC(=O)OCc1ccccc1 (stereo not given),12%,19%,2%,-100*
CC1CCN(C(=O)Cn2cc(SCC(=O)Nc3ccccc3C(F)(F)F)c3ccccc32)CC1,u,x,-16%[46.1 µM],-64*
O=C(COc1ccccc1[N+](=O)[O-])Nc1ccc(N2CCN(C(=O)c3cccs3)CC2)cc1,13µM*,u,u,-33
COC(=O)C1=C(C)N(Cc2ccccc2)C(=S)NC1c1ccc(Br)cc1 (stereo not given),x,-36%[14.2 µM],u,2
Cc1ccc(-n2cc(CNCCCn3cccn3)c(-c3cccc(C)c3)n2)cc1,-29%,u,u,-38
CCCCCCN1C[C@@H](O)[C@H](n2cc(COC(=O)c3ccccc3)nn2)C[C@@H]1c1ccc(OC)cc1,-22%,x,x,-101*
CCC(=O)Nc1ccc(C=C(C(C)=O)C(C)=O)cc1,20µM*,x,x,80
COc1ccc(C(=O)/C=C/C(=O)N(CC(=O)NC2CCCCC2)Cc2ccccc2OC)c(O)c1,7.9µM*,u,u,-97*
CC=COC(=O)N[C@@H](c1cccc(C)c1)[C@]1(C(=O)OCC)CCCC1=O,x,13%[14.2 µM],x,x
CC(C)(C)c1ccc(C(=O)NC2=NC(c3cccc(F)c3)CC(=O)N2)cc1 (stereo not given),5%,u,22%[46.1 µM],-18
COc1cccc(NC(=O)C2=COC3=NC(=O)N(Cc4ccccc4)CCN23)c1,x,x,x,-38
CC(C)(CNC(=O)c1cnn(-c2ncc3c(n2)-c2ccccc2CCC3)c1C1CC1)N1CCOCC1,-4%,x,x,x
SMILES,FMDV antiviral,Marburg entry inh,Lassa entry inh,HCMV antiviral
N#C/C(=C\c1ccncc1)c1nc2ccccc2o1,18%,-18%[46.1 µM],-30%,178
CCC(=O)N1CCc2cc(S(=O)(=O)CCC(=O)Nc3ccc(Cl)c(C(F)(F)F)c3)ccc21,0%,2%[46.1 µM],-1%[46.1 µM],-91*
O=C(CCCCCn1c(=S)[nH]c2ccc(N3CCOCC3)cc2c1=O)NCc1cccc(Cl)c1,-1%,u,-26%,-71*
COc1ccc(-n2c(=O)c3c(C)c(C)sc3n(CC(=O)NCc3ccc(C)cc3)c2=O)c(OC)c1,-10%,1%[46.1 µM],u,-31
CN(C(=O)CCCN1C(=O)c2cccc3cccc(c23)C1=O)c1ccccc1,u,-9%[46.1 µM],-11%,-62*
Cc1ccccc1N/C(SCc1cccc(Br)c1)=C(/C#N)C(N)=O,-26%,17%,-21%,-68*
Cc1cc(C)c2nc(N(CCCN(C)C)C(=O)c3ccc4c(c3)CCCC4)sc2c1,u,u,11µM*,u
Cc1ccc(-n2cc(CNCCCn3ccnc3C)c(-c3ccc(F)cc3)n2)cc1,-25%,u,u,-82*
COc1ccc(NC(=O)N2CC(=O)N3[C@H](CO)[C@@H](c4ccc(Br)cc4)[C@@H]3C2)cc1,x,x,x,-1
Cc1nn(-c2ccc(N3CCCC3)nn2)c(C)c1CCC(=O)NCc1ccccc1F,13%,x,4%[46.1 µM],u

# Screening data deposited in PubChem by National Center for Advancing Translational Sciences (NCATS).
